Data on 63 sequences can be found in article PMC7819943, “Rice protein-binding microarrays: a tool to detect cis-acting elements near promoter regions in rice”.

Whole data set: some 68,000 sequences, median “fluorescence intensity (a.u.)” near 9,100, cut for the highest 2% near 16,000. This excerpt belongs to a sample that is enriched for the highest values.

Sequence of OsWRKY34 (Q0JBA9 entry or part of it): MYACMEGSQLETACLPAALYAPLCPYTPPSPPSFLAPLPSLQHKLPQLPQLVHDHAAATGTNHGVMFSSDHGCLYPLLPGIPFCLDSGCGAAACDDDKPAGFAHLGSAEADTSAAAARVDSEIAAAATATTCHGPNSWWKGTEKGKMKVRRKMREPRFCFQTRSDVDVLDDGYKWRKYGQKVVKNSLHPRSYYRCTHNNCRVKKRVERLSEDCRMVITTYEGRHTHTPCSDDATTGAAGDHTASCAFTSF

In this test the target is OsWRKY34 (Oryza sativa, UniProt Q0JBA9 1-250). The experiment in a line: protein-binding microarray (RPBM); PBS, 2% BSA, 51.3 ng/ul salmon testes DNA, 50 uM zinc acetate, 200 nM TF, 25 C, 1 h; high values mean tight binding. The conditions noted are these: protein: recombinant; tags: N-terminal polyhistidine and DsRed monomer fusion (pET32a); label: CyDye5-dUTP incorporated in the synthesized complementary strand; 3' TTTTT single-stranded linker to array surface; dsDNA, one strand shown. In short, it runs like this:
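The binding signal is fluorescence intensity per feature, in arbitrary units, read on an Axon 4000B scanner. Polyhistidine- and DsRed-tagged transcription factors (N-terminal fusions) from E. coli BL21-CodonPlus were purified on Ni–NTA and applied at 200 nM for 1 h at 25 °C to a double-stranded, BSA-blocked custom Agilent array in buffer with 50 µM zinc acetate.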
For the sequence “GTCCCGGGCACCGACCACGATCCGTTCCCGCCACACAAACCGGAGTCACCTAGTGCAG”, the binding signal is 8080 fluorescence intensity (a.u.). Next, “TGGGTGGGGATGAAGTGTGGAAGTGGCATATCTTTATCCACGGAGTCACCTAGTGCAG”: 8320 fluorescence intensity (a.u.); “GCCGAGGGCGCCGCCGGCGTCGTCCGAGCTGTGCCGCGCGCGGAGTCACCTAGTGCAG”: 8640 fluorescence intensity (a.u.); “TCATATGGGTTGGTGTATGTGTATTGTGAGTCTGTGTTTGCGGAGTCACCTAGTGCAG”: 8300 fluorescence intensity (a.u.).

With “TTAACCACAGTGCCGTTCTCTAGCCACCATCTCAGCAGCACGGAGTCACCTAGTGCAG”, the binding signal is 8220 fluorescence intensity (a.u.). Next, “CCCCGCCGTCCGCGCCGACCGCGACCTGCGCTACGCCGCCCGGAGTCACCTAGTGCAG”: 8450 fluorescence intensity (a.u.); “ATCTTCTATTCACGGCTTGCCATCTGTGCACTGTAATTTTCGGAGTCACCTAGTGCAG”: 9850 fluorescence intensity (a.u.); “AAATGTTACAATCATGCTCCAAACTCACACCTTGTTTAACCGGAGTCACCTAGTGCAG”: 8540 fluorescence intensity (a.u.).

With “TCGTTGACTTTTTAACCAACGTTTAACCATTCGTCTTATTCGGAGTCACCTAGTGCAG”, the binding signal is 18600 fluorescence intensity (a.u.). With “AATATGTGGGTGATTTGTTGTAATGGAGTATGTGGTGGAGCGGAGTCACCTAGTGCAG”, the binding signal was 10000 fluorescence intensity (a.u.). Next, “ATGTTTTTTTTTGGGTCGCTTTCTTTGTGTGTGTATATATCGGAGTCACCTAGTGCAG”: 16400 fluorescence intensity (a.u.). With “CTGCTGCATCTGCACTGCATGGCCATGCCCACACACTTGGCGGAGTCACCTAGTGCAG”, the binding signal is 8050 fluorescence intensity (a.u.). Next, “GGTGGTGGTGGTGGTGCCGGAGCTGGGGAGAAGAGGAGGACGGAGTCACCTAGTGCAG”: 9350 fluorescence intensity (a.u.); “TTTCGAAATGTTTGACACTGTTGACTTTTTAGCACATGTTCGGAGTCACCTAGTGCAG”: 14200 fluorescence intensity (a.u.); “TTCAGTTTTTGCTTGCAACGTTTGACCACTCGTCTTATTCCGGAGTCACCTAGTGCAG”: 15600 fluorescence intensity (a.u.). Take “GCGCCGTTGTTCTTCCTGCCACATCCATCCTGGTGAGCACCGGAGTCACCTAGTGCAG”: the binding signal was 12700 fluorescence intensity (a.u.). Next, “CACGAAGCCAGTCTAACCGCCATGTGTGGGCTTGTTTGACCGGAGTCACCTAGTGCAG”: 8700 fluorescence intensity (a.u.); “ATTTTGAGTTTTTACTTGTAACGTTTGACCACTTGTCTTACGGAGTCACCTAGTGCAG”: 8620 fluorescence intensity (a.u.).

For the sequence “TCAAAGGTTGGTTTGATTTGTTGCTATTTGTTGGTTTGATCGGAGTCACCTAGTGCAG”, the binding signal is 8630 fluorescence intensity (a.u.). Take “GGTTTGTTTGGAGGCGCAATGTTTCTCACCCTGTCGTTCCCGGAGTCACCTAGTGCAG”: the binding signal is 12700 fluorescence intensity (a.u.).

As for “TTTATACATATGTGTTTATCATACCTCACGTGTCGTATATCGGAGTCACCTAGTGCAG”, the binding signal was 8040 fluorescence intensity (a.u.). Next, “CCATTATGGTGTTTCTTAGTTGTTTTTTTTGCCTTTTACTCGGAGTCACCTAGTGCAG”: 8470 fluorescence intensity (a.u.); “TCGTGCGTGCGTGTTTAATTGTCAACCCATACACAACTTGCGGAGTCACCTAGTGCAG”: 8510 fluorescence intensity (a.u.). Next, “GGTACTCTCTTCGTTTTTAGTATACGACGCCGTTGACTTTCGGAGTCACCTAGTGCAG”: 16000 fluorescence intensity (a.u.); “AGATGCCTCGTGCTAGGTTTGATTGGTTGGTTGGTTGGTACGGAGTCACCTAGTGCAG”: 19400 fluorescence intensity (a.u.).

Turning to “CCGGAGAGGCGGTGGTGTTTGGATCGGGAGGGGAGAGATGCGGAGTCACCTAGTGCAG”, the binding signal was 11500 fluorescence intensity (a.u.). As for “CGCGGTGTGCCGGGGAGGGAGGTGGTGGTTGAGGTTGAGGCGGAGTCACCTAGTGCAG”, the binding signal was 11700 fluorescence intensity (a.u.).

For the sequence “CAATTTTAGTTCAATCTTGGGTGTTTTCGCATGGTTCTCTCGGAGTCACCTAGTGCAG”, the binding signal is 8180 fluorescence intensity (a.u.). The figure for “CACCAACGCGTCCCCACCGTGTCGCCTCCTGATTGGTTGTCGGAGTCACCTAGTGCAG” is 12100 fluorescence intensity (a.u.); for “TCCCTAAATGTTTAACGTCGTTGACTTTTTAAAATATGTTCGGAGTCACCTAGTGCAG” it is 21000 fluorescence intensity (a.u.). The figure for “GAGGGCGGAGGAGGTGGTGAGGGAGGAGGTGCGGAGGCTGCGGAGTCACCTAGTGCAG” is 8320 fluorescence intensity (a.u.).

Consider “ATTTCTTTCCATCCATAATTACTAGGCTGCATTGCCTCTTCGGAGTCACCTAGTGCAG”, for which the binding signal is 8720 fluorescence intensity (a.u.). Next, “CAGTGGAGGGTTGGATCGGTGTGTAGGGGCTTAAGTGCAACGGAGTCACCTAGTGCAG”: 9610 fluorescence intensity (a.u.); “TGACGTTTGACCAAAGTTTTCTTCAATTTTTCAGAAATGGCGGAGTCACCTAGTGCAG”: 9900 fluorescence intensity (a.u.); “AAACCCACCCACCCAGCGCTTCTTCTTTCCTTTCTTTATTCGGAGTCACCTAGTGCAG”: 12900 fluorescence intensity (a.u.). Next, “GTCATTGGTGGTTTATATTGTTTGGCTTTTTTCCGGATTACGGAGTCACCTAGTGCAG”: 18500 fluorescence intensity (a.u.). The figure for “GCCTCGACATGCGCGTCCGATTTATCCCCTTTTTTTTTTTCGGAGTCACCTAGTGCAG” is 8470 fluorescence intensity (a.u.); for “AGATTATTTTGCTCGATTTTGAATTTTTCATGCATCCGTCCGGAGTCACCTAGTGCAG” it is 9150 fluorescence intensity (a.u.).

For “TGTCTCTCTTTGACATCTTGTTTCCCATAACCTAAAGATACGGAGTCACCTAGTGCAG”, the binding signal is 8260 fluorescence intensity (a.u.). Next, “CCCCATTCACTTCCACAGACAAGTAGCATCACCTTTCAGTCGGAGTCACCTAGTGCAG”: 8710 fluorescence intensity (a.u.); “AGTTTTATCCTGGGTTTGTGTTTGGTGCTGTTCTTGCGTGCGGAGTCACCTAGTGCAG”: 10200 fluorescence intensity (a.u.); “CTAAATTGTATTTCTATATGGACTTTGCTTTTTCTTTTTCCGGAGTCACCTAGTGCAG”: 10900 fluorescence intensity (a.u.). The figure for “CGCAGTCCGAAGTTGATTTTTTTTTTTTTTACGGAGTACTCGGAGTCACCTAGTGCAG” is 8250 fluorescence intensity (a.u.). The figure for “AGCTTCTTTTTCTGTGATAGCAATACTGCCTCGAGGAGGACGGAGTCACCTAGTGCAG” is 8950 fluorescence intensity (a.u.); for “AGTTCGGGGTGGTTTAAAGTGTAAAAAAATGTTAATAAAACGGAGTCACCTAGTGCAG” it is 8870 fluorescence intensity (a.u.); for “CTATGAAGTTAAAAATACGCTCATCAGAAAGGATATATTTCGGAGTCACCTAGTGCAG” it is 57200 fluorescence intensity (a.u.).

For the sequence “TAGTTTTGTTTAATTCCTGTCTCGGGTTTGGTTGGTTGCTCGGAGTCACCTAGTGCAG”, the binding signal is 19100 fluorescence intensity (a.u.). Next, “GTCGGCGCCCATAGTTTTTTTCCGCAAGGGTTTTCTACGTCGGAGTCACCTAGTGCAG”: 8810 fluorescence intensity (a.u.). The figure for “TTTTTGTTTTCTCAATTCGCGAATTTAATGCTTTTGTGTACGGAGTCACCTAGTGCAG” is 9750 fluorescence intensity (a.u.); for “CTAAATTAATGGTCGCTTTGACTTTTTTTATGTAATGTTTCGGAGTCACCTAGTGCAG” it is 14700 fluorescence intensity (a.u.); for “CCTTTTTGTTGGTCTCTGTTCTTGGGTTGGGTTTTCAGTCCGGAGTCACCTAGTGCAG” it is 20800 fluorescence intensity (a.u.). The figure for “CACGTCACCTGCATATGCCCTTCTTCCTCGCCGGCCACACCGGAGTCACCTAGTGCAG” is 11000 fluorescence intensity (a.u.); for “ATTTTCCTTGTTTTGATGTTTTCTGGTTGGGGAAGGGTTACGGAGTCACCTAGTGCAG” it is 24600 fluorescence intensity (a.u.).

As to “GGCCCCACGTTTCATCCTCACGACCGTGTCCAACCCAGGGCGGAGTCACCTAGTGCAG”, the binding signal is 10300 fluorescence intensity (a.u.). Next, “ATATTATAAGTTGTTTTGACTTTTTGCTAGTCAAACTTATCGGAGTCACCTAGTGCAG”: 14200 fluorescence intensity (a.u.); “TTCATATACACATATAGTTTTACATATTTCATATTTTTTTCGGAGTCACCTAGTGCAG”: 9360 fluorescence intensity (a.u.); “TTGACTTTGTTTAAAGTCAAACTGCTTCAAGTTTGACTAACGGAGTCACCTAGTGCAG”: 9550 fluorescence intensity (a.u.). Next, “GGGGCTGTTTGGTTTCCAGGGACTTATTCCAAGTCCCTGTCGGAGTCACCTAGTGCAG”: 9750 fluorescence intensity (a.u.); “GTTTCAGGTTTTTGCAGCCAACAGTTTTGCTGATTTTTTACGGAGTCACCTAGTGCAG”: 9480 fluorescence intensity (a.u.).

In the case of “CCGTATTTTAATATATGACGTCGTTGACTTTTTAACCAACCGGAGTCACCTAGTGCAG”, the binding signal was 27300 fluorescence intensity (a.u.).

For “CTTGCCATGGTGTTGATTTGGGGCGGGAAGAAGCATCGGGCGGAGTCACCTAGTGCAG”, the binding signal was 16800 fluorescence intensity (a.u.).

For “TTCTTGGTTTTGAGTTCTCTTCTCGGTTTTCTCTTTAGCGCGGAGTCACCTAGTGCAG”, the binding signal is 9000 fluorescence intensity (a.u.). The figure for “GCTGTGTGTACATATTACTAGTACTACTTAATACGTGCTTCGGAGTCACCTAGTGCAG” is 11200 fluorescence intensity (a.u.).
